Active and inactive are the calls of the source. Rule for the calls: active = hit-call score of the fitted dose curve at least 0.9, where 1 is the maximum; inactive = score below 0.9.
Key:
[1] = target: Bile acid receptor (Homo sapiens) (UniProt Q96RI1); assay: ATG_IR1_CIS: Attagene CIS-FACTORIAL HepG2 Assay for human Nuclear Receptor Subfamily 1 Group H Member 4 (NR1H4), IR1 submotif (AID 2282946); conditions: IR1 reporter transcription, actives raise or lower the signal
How it was run: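 Transient MRTU transfection, HepG2; 24 h dosing; RNA → RT-PCR → 6-FAM primer extension → HpaI digest → capillary electrophoresis fluorescence. Gain/loss of signal fitted relative to DMSO.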

[2] = ATG_GRE_CIS: Attagene CIS-FACTORIAL HepG2 Assay for human Glucocorticoid Response Elements (GRE) (AID 2282947); conditions: HepG2 GRE cis-reporter, Attagene multiplex mRNA; actives raise or lower the signal
How it was run: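 HepG2 cells transiently transfected with multiple cis-promoter reporter units measure endogenous TF activity; 24 h compound exposure. Reporter mRNA quantified by RT-PCR, FAM labelling, HpaI digestion and capillary electrophoresis; bidirectional fit vs DMSO baseline.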

[3] = ATG_ISRE_CIS: Attagene CIS-FACTORIAL HepG2 Assay for human Interferon Regulatory Factor 1 (IRF1) binding to an Interferon-Stimulated Response Element (ISRE) (AID 2282948); conditions: HepG2 ISRE cis-reporter (Attagene), mRNA transcription readout; actives raise or lower the signal
How it was run: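 Transfected HepG2 (multiple reporter transcription units, cis elements) dosed 24 h. RNA → oligo(dT) RT → PCR → 6-FAM primer extension → HpaI → CE. DMSO = negative control/baseline.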

[4] = ATG_M_32_CIS: Attagene CIS-FACTORIAL HepG2 Assay for M32 Transcription Factor (Internal Marker) (AID 2282949); conditions: HepG2 Attagene cis-factorial M32 reporter, mRNA; actives raise or lower the signal;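 note: background control marker of the multiplexed CIS panel rather than a real target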
How it was run: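 Following 24 h chemical exposure of HepG2 cells transiently expressing cis-promoter reporter constructs, reporter transcript levels were determined by RT-PCR with fluorescent labelling and capillary electrophoresis, then fitted bidirectionally against DMSO.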

[5] = ATG_M_06_CIS: Attagene CIS-FACTORIAL HepG2 Assay for M06 Transcription Factor (Internal Marker) (AID 2282950); conditions: HepG2 Attagene CIS-FACTORIAL M06 internal marker reporter; actives raise or lower the signal
How it was run: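 Cells (HepG2, transiently carrying cis-driven reporter units) receive chemical for 24 h before RNA isolation. Reporter cDNA is PCR-amplified, FAM-labelled by primer extension, HpaI-digested and sized on a capillary analyser.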

[6] = target: Hypoxia-inducible factor 1-alpha (Homo sapiens) (UniProt Q16665); assay: ATG_HIF1a_CIS: Attagene CIS-FACTORIAL HepG2 Assay for human Hypoxia Inducible Factor 1 (HIF1A) (AID 2282951); conditions: HepG2 Attagene cis-factorial HIF1a reporter transcription; actives raise or lower the signal
How it was run: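 Dosed 24 h, transfected HepG2 cells yielded total RNA whose reporter transcripts were RT-PCR-amplified and sized by capillary electrophoresis using fluorescent labelling; DMSO defined baseline, with gain and loss of signal both fitted.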

[7] = target: Hepatocyte nuclear factor 6 (Homo sapiens) (UniProt Q9UBC0); assay: ATG_HNF6_CIS: Attagene CIS-FACTORIAL HepG2 Assay for human Hepatocyte Nuclear Factor 6 (HNF6) (AID 2282952); conditions: HepG2 Attagene cis-factorial HNF6 reporter transcription; actives raise or lower the signal
How it was run: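 HepG2 cells transiently transfected with cis-element-driven multiplexed reporter units measuring endogenous transcription factor activity. After 24 h exposure, reporter mRNA quantified by RT-PCR, FAM-labelled fragments and capillary electrophoresis; bidirectional fitting versus DMSO.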

[8] = target: Heat shock factor protein 1 (Homo sapiens) (UniProt Q00613); assay: ATG_HSE_CIS: Attagene CIS-FACTORIAL HepG2 Assay for human Heat Shock Transcription Factor 1 (HSE) (AID 2282953); conditions: HepG2 HSE cis-reporter, Attagene RNA transcription; actives raise or lower the signal
How it was run: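 Liver-derived HepG2 cells carry transiently introduced multiple reporter units governed by cis promoters. Reporter RNA measured 24 h post-dose through reverse transcription, PCR amplification, fluorescent labelling and capillary electrophoresis, normalised to DMSO.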

[9] = ATG_MRE_CIS: Attagene CIS-FACTORIAL HepG2 Assay for human Metal Responsive Element (MRE) (AID 2282954); conditions: HepG2 MRE cis-reporter transcription, Attagene multiplex; actives raise or lower the signal
How it was run: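 HepG2 cells transiently transfected with multiple cis-element reporter units measure endogenous MTF1-driven transcription. After 24 h compound exposure, reporter mRNA is quantified by RT-PCR with 6-FAM labelling, HpaI digestion and capillary electrophoresis; bidirectional fits versus DMSO.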

[10] = ATG_PBREM_CIS: Attagene CIS-FACTORIAL HepG2 Assay for human Phenobarbital-responsive Enhancer Module (PBREM) (AID 2282955); conditions: HepG2 PBREM cis-reporter, Attagene multiplexed transcription; actives raise or lower the signal
How it was run: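 Transfected liver-derived HepG2 cells exposed 24 h; PBREM reporter transcript quantified via RT-PCR and capillary electrophoresis, with activity in either direction referenced to DMSO.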

[11] = target: Paired box protein Pax-6 (Homo sapiens) (UniProt P26367); assay: ATG_Pax6_CIS: Attagene CIS-FACTORIAL HepG2 Assay for human Paired Box 6 (PAX6) (AID 2282956); conditions: HepG2 CIS-FACTORIAL PAX6 reporter transcription, RNA readout; actives raise or lower the signal
How it was run: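 Transient MRTU transfection of HepG2 → compound exposure 24 h → TriZol RNA, oligo(dT) RT → PCR, 6-FAM primer extension, HpaI cut → capillary electrophoresis; activity fitted both directions against DMSO.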

[12] = ATG_PPRE_CIS: Attagene CIS-FACTORIAL HepG2 Assay for human Peroxisome Proliferator-activated Response Element (PPRE) (AID 2282958); conditions: HepG2 PPRE cis-element reporter, Attagene transcription factor profiling; actives raise or lower the signal
How it was run: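 Measured endpoint: PPRE-controlled reporter mRNA, detected by RT-PCR and capillary electrophoresis fluorescence, from transiently transfected HepG2 cells 24 h after dosing. Curves fitted in both directions using DMSO baseline.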

[13] = ATG_RORE_CIS: Attagene CIS-FACTORIAL HepG2 Assay for human RAR-related Orphan Receptor Element (RORE) (AID 2282959); conditions: HepG2 Attagene cis-factorial RORE reporter, mRNA; actives raise or lower the signal
How it was run: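 Transiently transfected HepG2 reporter cells were treated 24 h. Reporter transcripts were detected by RT-PCR and capillary electrophoresis, with bidirectional fitting against DMSO.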

[14] = target: Transcription factor Sp1 (Homo sapiens) (UniProt P08047); assay: ATG_Sp1_CIS: Attagene CIS-FACTORIAL HepG2 Assay for human Specificity Protein 1 (Sp1) (AID 2282961); conditions: HepG2 Sp1 cis-reporter transcription, actives raise or lower the signal
How it was run: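 Endpoint reflects endogenous Sp1 transcriptional activity, not an exogenous fusion protein: HepG2 cells with transfected cis-regulated reporters, 24 h dosing, RT-PCR/capillary electrophoresis mRNA read-out, DMSO-normalised bidirectional fit.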

[15] = ATG_SREBP_CIS: Attagene CIS-FACTORIAL HepG2 Assay for human Sterol Regulatory Element Binding (SREBP) (AID 2282962); conditions: HepG2 Attagene cis-factorial SREBP reporter, mRNA; actives raise or lower the signal
How it was run: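 Transfected HepG2 (cis-regulated reporter library, endogenous TFs) → compound 24 h → total RNA → oligo(dT) RT → reporter-specific PCR → FAM primer extension, HpaI cut → CE fluorescence. Fit bidirectional vs DMSO.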

[16] = target: Signal transducer and activator of transcription 3 (Homo sapiens) (UniProt P40763); assay: ATG_STAT3_CIS: Attagene CIS-FACTORIAL HepG2 Assay for human Signal Transducer and Activator of Transcription 3 (STAT3) (AID 2282963); conditions: HepG2, Attagene cis-factorial STAT3 reporter transcription; actives raise or lower the signal
How it was run: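 HepG2 cells transiently transfected with cis-element-driven multiple reporter transcription units; after 24 h chemical exposure, reporter mRNA measured by RT-PCR, 6-FAM primer-extension labelling, HpaI digestion and capillary electrophoresis. Bidirectional fitting versus DMSO baseline.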

[17] = ATG_TA_CIS: Attagene CIS-FACTORIAL HepG2 Assay for human TA Basal Promoter (AID 2282964); conditions: HepG2 Attagene CIS-factorial TA basal promoter reporter; actives raise or lower the signal
How it was run: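 Background internal-marker endpoint from a 52-component HepG2 cis-reporter panel. Cells treated 24 h; reporter transcripts quantified via RT-PCR and CE fluorescence against DMSO baseline.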

[18] = ATG_TCF_b_cat_CIS: Attagene CIS-FACTORIAL HepG2 Assay for human T-Cell-Factor with beta-catenin (TCF/b-cat) (AID 2282965); conditions: HepG2 TCF/beta-catenin cis-reporter transcription, actives raise or lower the signal
How it was run: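 HepG2 cells transiently transfected with multiple cis-promoter-regulated reporter transcription units, so endogenous transcription factor activity is measured. Reporter mRNA read 24 hours after dosing by RT-PCR, fluorescent labelling and capillary electrophoresis; bidirectional fitting against DMSO.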

[19] = ATG_PXRE_CIS: Attagene CIS-FACTORIAL HepG2 Assay for human Pregnane X Receptor Element (PXRE) (AID 2282957); conditions: HepG2 Attagene CIS-FACTORIAL PXRE reporter, mRNA; actives raise or lower the signal
How it was run: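 HepG2 cells transiently transfected with cis-element-driven multiplexed reporter units; after 24 h chemical exposure, reporter mRNA measured by RT-PCR, 6-FAM labelling, HpaI digestion and capillary electrophoresis. Bidirectional fitting relative to DMSO.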

[20] = ATG_Sox_CIS: Attagene CIS-FACTORIAL HepG2 Assay for human SRY-box transcription factor (SOX) (AID 2282960); conditions: HepG2 Attagene cis-factorial SOX reporter, mRNA; actives raise or lower the signal
How it was run: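 Gain- or loss-of-signal endpoint, fitted bidirectionally with DMSO as negative control. Based on reporter mRNA from transfected HepG2 cells harvested 24 h post-treatment and quantified via RT-PCR and capillary electrophoresis.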

Measured: AC50

Chain of Heat shock factor protein 1 (Homo sapiens) (Q00613 whole entry, looked up): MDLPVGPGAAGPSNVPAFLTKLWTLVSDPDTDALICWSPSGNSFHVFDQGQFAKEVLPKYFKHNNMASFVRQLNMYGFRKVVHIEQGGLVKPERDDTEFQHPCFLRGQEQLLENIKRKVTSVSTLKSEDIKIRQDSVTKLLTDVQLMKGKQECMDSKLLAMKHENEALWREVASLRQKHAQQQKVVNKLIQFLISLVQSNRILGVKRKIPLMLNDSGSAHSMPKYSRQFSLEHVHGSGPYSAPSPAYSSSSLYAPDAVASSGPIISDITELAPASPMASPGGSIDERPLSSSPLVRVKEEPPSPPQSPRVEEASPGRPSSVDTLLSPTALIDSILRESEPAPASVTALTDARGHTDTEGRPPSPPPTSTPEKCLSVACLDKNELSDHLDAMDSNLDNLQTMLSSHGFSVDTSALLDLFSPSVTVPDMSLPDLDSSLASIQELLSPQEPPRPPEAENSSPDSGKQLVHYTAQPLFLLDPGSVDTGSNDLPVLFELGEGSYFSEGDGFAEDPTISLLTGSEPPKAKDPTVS
Chain of Signal transducer and activator of transcription 3 (Homo sapiens) (P40763 whole entry, looked up): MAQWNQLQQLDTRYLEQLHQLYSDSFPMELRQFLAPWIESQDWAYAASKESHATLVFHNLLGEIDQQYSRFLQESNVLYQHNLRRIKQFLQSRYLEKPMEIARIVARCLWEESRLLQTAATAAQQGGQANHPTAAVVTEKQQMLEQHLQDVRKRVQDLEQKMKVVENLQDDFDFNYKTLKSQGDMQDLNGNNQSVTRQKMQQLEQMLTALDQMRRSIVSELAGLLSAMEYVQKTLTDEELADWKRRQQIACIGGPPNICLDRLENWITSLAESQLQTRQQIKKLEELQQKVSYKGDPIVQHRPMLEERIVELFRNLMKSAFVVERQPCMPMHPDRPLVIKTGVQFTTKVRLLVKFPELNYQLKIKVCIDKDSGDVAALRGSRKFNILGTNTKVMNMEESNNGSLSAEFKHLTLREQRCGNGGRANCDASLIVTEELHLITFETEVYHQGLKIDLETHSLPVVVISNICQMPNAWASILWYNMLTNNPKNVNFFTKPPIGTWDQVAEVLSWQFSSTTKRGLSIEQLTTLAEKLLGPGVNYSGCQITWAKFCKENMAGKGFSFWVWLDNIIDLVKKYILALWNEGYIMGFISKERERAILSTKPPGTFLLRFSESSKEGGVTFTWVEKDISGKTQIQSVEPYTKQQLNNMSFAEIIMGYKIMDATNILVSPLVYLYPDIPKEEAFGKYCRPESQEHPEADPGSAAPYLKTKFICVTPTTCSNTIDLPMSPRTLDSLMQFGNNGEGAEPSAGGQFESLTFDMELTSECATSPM
Chain of Transcription factor Sp1 (Homo sapiens) (P08047 whole entry, looked up, the tested form may be a part): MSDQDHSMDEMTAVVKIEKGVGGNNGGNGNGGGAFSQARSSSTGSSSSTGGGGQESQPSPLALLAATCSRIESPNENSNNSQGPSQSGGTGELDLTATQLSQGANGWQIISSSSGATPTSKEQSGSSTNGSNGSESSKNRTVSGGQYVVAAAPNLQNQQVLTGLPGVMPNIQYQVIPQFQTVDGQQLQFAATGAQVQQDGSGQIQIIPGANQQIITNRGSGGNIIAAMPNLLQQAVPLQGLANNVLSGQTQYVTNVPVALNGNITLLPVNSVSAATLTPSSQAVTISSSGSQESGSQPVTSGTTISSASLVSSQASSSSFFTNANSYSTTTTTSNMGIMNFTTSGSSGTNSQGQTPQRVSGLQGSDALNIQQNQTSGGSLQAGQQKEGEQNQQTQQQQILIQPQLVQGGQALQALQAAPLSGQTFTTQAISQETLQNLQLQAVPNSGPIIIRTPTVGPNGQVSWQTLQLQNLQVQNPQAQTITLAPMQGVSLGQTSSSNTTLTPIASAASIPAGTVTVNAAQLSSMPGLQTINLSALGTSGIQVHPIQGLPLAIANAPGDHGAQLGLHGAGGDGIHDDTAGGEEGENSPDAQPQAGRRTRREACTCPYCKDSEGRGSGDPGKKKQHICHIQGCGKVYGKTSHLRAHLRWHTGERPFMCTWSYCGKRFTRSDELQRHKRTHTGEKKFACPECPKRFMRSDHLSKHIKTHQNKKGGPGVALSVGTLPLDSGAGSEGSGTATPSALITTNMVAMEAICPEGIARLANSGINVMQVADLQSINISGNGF
Chain of Bile acid receptor (Homo sapiens) (Q96RI1 whole entry, looked up): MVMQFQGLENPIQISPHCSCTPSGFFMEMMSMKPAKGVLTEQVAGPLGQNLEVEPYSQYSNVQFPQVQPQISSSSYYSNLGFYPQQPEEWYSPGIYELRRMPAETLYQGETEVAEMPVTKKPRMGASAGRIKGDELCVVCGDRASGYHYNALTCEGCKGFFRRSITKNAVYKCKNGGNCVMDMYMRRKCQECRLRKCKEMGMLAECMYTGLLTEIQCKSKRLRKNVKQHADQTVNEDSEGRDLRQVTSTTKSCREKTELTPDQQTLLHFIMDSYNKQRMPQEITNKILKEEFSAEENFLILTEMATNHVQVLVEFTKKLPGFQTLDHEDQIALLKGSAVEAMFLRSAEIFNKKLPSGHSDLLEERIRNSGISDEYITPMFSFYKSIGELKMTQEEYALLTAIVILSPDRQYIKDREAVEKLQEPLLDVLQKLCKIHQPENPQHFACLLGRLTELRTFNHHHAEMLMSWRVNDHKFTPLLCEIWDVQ
Chain of Hepatocyte nuclear factor 6 (Homo sapiens) (Q9UBC0 whole entry, looked up, the tested form may be a part): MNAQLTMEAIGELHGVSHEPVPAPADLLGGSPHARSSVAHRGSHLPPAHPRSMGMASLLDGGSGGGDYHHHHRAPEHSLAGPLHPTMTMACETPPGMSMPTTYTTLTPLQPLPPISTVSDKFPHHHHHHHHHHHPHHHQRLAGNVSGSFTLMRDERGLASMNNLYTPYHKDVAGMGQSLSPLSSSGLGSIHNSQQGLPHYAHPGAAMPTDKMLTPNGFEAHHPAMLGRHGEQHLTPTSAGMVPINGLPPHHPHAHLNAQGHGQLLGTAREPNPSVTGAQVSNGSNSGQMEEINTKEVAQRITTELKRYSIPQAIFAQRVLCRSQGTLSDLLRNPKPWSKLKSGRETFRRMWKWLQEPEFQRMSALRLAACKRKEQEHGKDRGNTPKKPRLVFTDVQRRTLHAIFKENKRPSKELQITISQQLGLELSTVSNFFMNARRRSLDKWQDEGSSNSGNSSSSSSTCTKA
Chain of Paired box protein Pax-6 (Homo sapiens) (P26367 whole entry, looked up): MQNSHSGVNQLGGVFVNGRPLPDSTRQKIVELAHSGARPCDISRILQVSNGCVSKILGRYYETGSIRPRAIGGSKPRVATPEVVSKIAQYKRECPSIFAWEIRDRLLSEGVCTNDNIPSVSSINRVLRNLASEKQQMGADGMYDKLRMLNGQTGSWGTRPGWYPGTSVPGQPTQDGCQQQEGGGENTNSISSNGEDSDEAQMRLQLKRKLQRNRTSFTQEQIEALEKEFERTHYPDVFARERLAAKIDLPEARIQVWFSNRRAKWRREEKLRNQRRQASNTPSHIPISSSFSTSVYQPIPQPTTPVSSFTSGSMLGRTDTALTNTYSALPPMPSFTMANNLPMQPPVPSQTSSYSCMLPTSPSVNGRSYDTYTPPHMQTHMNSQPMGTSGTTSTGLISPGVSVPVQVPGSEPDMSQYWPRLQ
Chain of Hypoxia-inducible factor 1-alpha (Homo sapiens) (Q16665 whole entry, looked up): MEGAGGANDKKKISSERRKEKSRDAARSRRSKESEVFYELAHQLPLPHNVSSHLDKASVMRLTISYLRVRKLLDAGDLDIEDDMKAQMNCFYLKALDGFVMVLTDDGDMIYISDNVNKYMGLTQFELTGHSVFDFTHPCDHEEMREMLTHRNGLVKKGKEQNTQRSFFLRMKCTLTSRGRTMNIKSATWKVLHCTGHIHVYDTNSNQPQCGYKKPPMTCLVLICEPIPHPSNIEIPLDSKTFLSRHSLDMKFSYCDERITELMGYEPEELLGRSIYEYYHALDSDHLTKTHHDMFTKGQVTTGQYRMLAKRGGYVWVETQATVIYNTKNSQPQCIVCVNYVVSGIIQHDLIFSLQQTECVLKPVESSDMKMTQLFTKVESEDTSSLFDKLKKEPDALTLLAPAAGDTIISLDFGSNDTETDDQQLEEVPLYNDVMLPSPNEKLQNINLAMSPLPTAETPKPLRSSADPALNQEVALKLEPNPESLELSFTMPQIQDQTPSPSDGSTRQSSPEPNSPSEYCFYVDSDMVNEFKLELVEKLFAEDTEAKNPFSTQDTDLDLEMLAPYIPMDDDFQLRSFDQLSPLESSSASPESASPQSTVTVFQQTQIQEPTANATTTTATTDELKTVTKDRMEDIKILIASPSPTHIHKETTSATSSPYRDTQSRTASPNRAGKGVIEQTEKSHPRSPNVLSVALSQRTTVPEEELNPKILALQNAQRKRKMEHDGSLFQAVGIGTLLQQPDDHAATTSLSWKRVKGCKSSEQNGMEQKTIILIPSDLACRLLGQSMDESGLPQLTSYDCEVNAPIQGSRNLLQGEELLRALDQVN

CCN(CCC#N)c1ccc(N=Nc2c(Cl)cc([N+](=O)[O-])cc2Cl)cc1
active: [6] 43.3 µM
inactive: [1] | [2] | [3] | [4] | [5] | [7] | [8] | [9] | [10] | [11] | [12] | [13] | [14] | [15] | [16] | [17] | [18]

COCC(C)N (configuration not stated)
active: [19] 83.6 µM
inactive: [1] | [2] | [3] | [4] | [5] | [6] | [7] | [8] | [9] | [10] | [11] | [12] | [13] | [20] | [15] | [16] | [17] | [18]

O=S(=O)(O)c1cc(S(=O)(=O)O)c2ccc3c(S(=O)(=O)O)cc(S(=O)(=O)O)c4ccc1c2c43
inactive: [1] | [2] | [3] | [4] | [5] | [6] | [7] | [8] | [9] | [11] | [19] | [12] | [13] | [20] | [14] | [15] | [16] | [17] | [18]

C=COCCCC
inactive: [1] | [2] | [3] | [4] | [5] | [6] | [7] | [8] | [9] | [10] | [11] | [12] | [13] | [20] | [15] | [16] | [17] | [18]

C1=CCCC1
inactive: [1] | [2] | [3] | [4] | [5] | [7] | [8] | [9] | [11] | [19] | [12] | [13] | [20] | [15] | [16] | [17] | [18]
active: [6] 48.6 µM

O=C(O)c1cc(Cl)cc([N+](=O)[O-])c1Cl
inactive: [1] | [2] | [3] | [4] | [5] | [6] | [7] | [8] | [9] | [10] | [11] | [19] | [13] | [20] | [14] | [15] | [16] | [17]

C=CC(=O)OCC(Br)CBr (configuration not stated)
active: [1] 65.3 µM | [3] 100 µM | [8] 155 µM | [11] 34.5 µM | [16] 121 µM | [18] 44.2 µM
inactive: [2] | [4] | [5] | [6] | [7] | [9] | [19] | [12] | [13] | [20] | [15]

From PubChem BioAssay (EPA / NIEHS)
